Rows were chosen to be rich in hits. Some 0.12% of all compounds tested hit in one or more screens of this group.
Casp1 inh – allosteric or competitive inhibitors of human caspase-1; P29466; Caspase-1 enzyme, Ac-WEHD-AFC fluorogenic rate; AID 900; actives 0.03% (n = 75,000); Potency, µM (doses to about 57.5 µM), inactives show top-dose activity change, negative = inhibition, hits mostly inhibitors;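 also: plate controls were vehicle for no effect and no substrate for full effect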
Casp7 inh – allosteric or competitive inhibitors of human caspase-7; P55210; recombinant caspase-7, Ac-DEVD-AFC fluorescence rate; Potency, µM (highest dose often 57.5 µM), without a hit: at the top dose activity change, negative = inhibition, usual class: inhibitors; actives 0.02% (n = 75,000); AID 889; active = well fitted inhibition curve with a large enough effect in the main read-out, with a control signal flat, not every such curve was filed as active; inconclusive = small, poorly fitted or top-dose-only effect, or a change in a side signal; also: % of control where 0% means no effect
USP2a inhib – blocks human ubiquitin-specific protease USP2a; USP2a enzymatic assay, qHTS inhibition; Potency, µM (doses to about 38.3 µM), for the others: at the highest dose activity change, negative = inhibition, actives largely listed as inhibitors; actives 0.1% (n = 60,000); also: nearly all actives have a fitted effect of over 60% in size
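Inhibition is measured in a cell-free coupled assay with 20 nM USP2 core, 20 nM Ub-PLA2 and 20 uM NBD C6-HPC, 2.5 h incubation. Activity normalized to NEM control.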
* hit, by the source's call; ? = inconclusive; . = no result shown; [ ] = remark or other dose. Unless noted, calls follow the shape of the dose curve; as a rule, active = well fitted curve in the direction sought with a large enough effect; inconclusive = small, poorly fitted or top-dose-only effect, or another doubt; inactive = no such curve, though single readings can be large; an effect the other way counts as inactive or inconclusive. Potency is read from the fitted curve at half-maximal effect.

SMILES	Casp1 inh	Casp7 inh	USP2a inhib
NCCc1cc(O)c(O)cc1O	-9.4%	-16.2%	13.5%
CC[C@@H]1CN2CCc3cc(OC)c(OC)cc3[C@H]2C[C@@H]1C[C@@H]1NCCc2cc(OC)c(OC)cc21	-3.1%	0.4%	7.3%
O=C1CN=C(c2cccs2)c2c(sc3c2CCCC3)N1	-2.2%	-1.1%	6.31µM*
O=C1C=Cc2ccccc2C1=O	-6.8%	-8.1%	.
CO[C@@H]([CH2][Hg])CN1C(=O)c2ccccc2S1(=O)=O.Cn1c(=O)c2nc[nH]c2n(C)c1=O	-0.2%[11.5 µM]	-2.5%[11.5 µM]	.
CC[C@H](CO)NC(=O)[C@@H]1C=C2c3cccc4[nH]cc(c34)C[C@@H]2N(C)C1	-5.8%	-13.2%	-2.8%
O=C1C=CC(=O)c2c(O)cccc21	20µM*	?	12.6µM*
O=C(O)CN1CCN(CC(=O)O)CC(=O)[O][Hg][O]C(=O)C1	-2.1%[11.5 µM]	-2.2%[11.5 µM]	.
Oc1ccc2c3c1O[C@@H]1c4[nH]c5c(c4C[C@@]4(O)[C@@H](C2)N(CC2CC2)CC[C@]314)C[C@]1(O)[C@@H]2Cc3ccc(O)c4c3[C@@]1(CCN2CC1CC1)[C@H]5O4	1.3%	-1.8%	?
N[C@@H](Cc1cc(O)c(O)cc1O)C(=O)O	?	?	6.31µM*
NC(=O)CI	3.8%	2.1%	25.1µM*
CC1(C)CCC(C)(C)c2c1ccc(O)c2Cc1c(O)ccc2c1C(C)(C)CCC2(C)C	0.1%[11.5 µM]	-2.2%[11.5 µM]	.
CN(N=O)c1ccc(O)c(O)c1	3.1%	0.1%	12.6µM*
CCn1nc(-c2cccs2)nc2c(=O)n(C)c(=O)nc1-2	0.794µM*	?	-6.6%
O=S(=O)(O)F	-5.7%	-2.4%	.
Cc1cc2c(s1)NC(=O)CN=C2c1cccs1	0.0%	-2.5%	-11.9%
CCCCCCCCCCCCCC(=O)O[C@H]1[C@@H](C)[C@@]2(O)[C@@H](C=C(CO)C[C@]3(O)C(=O)C(C)=C[C@@H]23)C2C(C)(C)[C@]21OC(C)=O (some centres undefined)	4.0%	0.1%	31.4%
N[C@H](Cc1c[nH]c2ccccc12)P(=O)(O)O	-3.3%[11.5 µM]	0.8%[11.5 µM]	.

Compound activity from PubChem BioAssay.
